# Measured values taken from PubChem BioAssay.
# The source made the active and inactive calls. Rule as the data show it, unless noted: active = inhibition above about 80%; inactive = the rest.
# Assays:
# [1] = growth inhibition, single agents and combos, LFS_MB_1R, cell-based, cisplatin or BGB combos, synergistic combos for chromothripsis tumors (AID 1671452); conditions: LFS_MB_1R medulloblastoma cells, stronger effect = higher value;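 also: cells exposed for 96 hours before readout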
# [2] = growth inhibition, single agents and combos, CRL2098, cell-based, BGB or cisplatin IC20 combos, synergistic combos for chromothripsis tumors (AID 1671454); conditions: CRL2098 osteosarcoma cells, drug combinations, stronger effect = higher value;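 also: cells exposed for 96 h before readout; 0% = vehicle DMSO and 100% = killing by high DMSO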
# [3] = growth inhibition, single agents and combos, HD-MB03, cell-based, BGB or cisplatin IC20 combos, synergistic combos for chromothripsis tumors (AID 1671455; in the data active = inhibition above about 83%;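 also: 0% = vehicle DMSO and 100% = high DMSO as cytotoxic control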); conditions: HD-MB03 medulloblastoma cells, stronger effect = higher value
# [4] = growth inhibition, single agents and combos, UWB1.289, cell-based, BGB or cisplatin combos, synergistic combos for chromothripsis tumors (AID 1671456); conditions: UWB1.289 ovarian carcinoma cells, stronger effect = higher value;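 also: cells exposed to compound for four days; 0% = vehicle DMSO and 100% = killing by high DMSO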
# [5] = growth inhibition, single agents and combos, LFS_MB_2R, cell-based, cisplatin combos, synergistic combos for chromothripsis tumors (AID 1671457); conditions: LFS_MB_2R medulloblastoma cells, stronger effect = higher value;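 also: cells exposed to compound for four days before readout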
# [6] = growth inhibition, MDA-MB-436, cell-based, BGB or cisplatin combos, synergistic combos for chromothripsis tumors (AID 1671458; call rule not given here;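 also: cells exposed for 96 hours; 0% = vehicle DMSO and 100% = killing by high DMSO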); conditions: MDA-MB-436 breast carcinoma growth inhibition, drug combinations, stronger effect = higher value
# [7] = UWB1.289_BRCA1 ovarian cancer growth, cell-based, BGB or cisplatin combinations (AID 1671459); conditions: UWB1.289 BRCA1 ovarian carcinoma, drug combinations, stronger effect = higher value
# [8] = drug combination toxicity in non-malignant astrocytes – cell-based, BGB or cisplatin IC20 combos, cytotoxicity control for chromothriptic childhood tumor combination screen (AID 1671460); conditions: Human astrocytes, viability inhibition, drug combinations, at 0.5 µM, stronger effect = higher value;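 also: cells exposed to compounds for 96 hours before viability readout; 0% = vehicle and 100% = killing control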
# [9] = BT084 cell growth, single and combined drugs, ICGC_MB145, cisplatin and BGB IC40 combos (AID 1671461); conditions: BT084 medulloblastoma cells, drug combinations, stronger effect = higher value;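 also: cells exposed to drugs for 96 hours; 0% = vehicle DMSO and 100% = high DMSO full killing control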
# [10] = RCMB18 cell growth, single agent and combined, cisplatin and BGB IC40 combos (AID 1671462); conditions: RCMB18 medulloblastoma cells, stronger effect = higher value;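 also: cells exposed to compound for four days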
# [11] = CRL1545 cell growth, single agent and combined, cisplatin and BGB IC20 combos (AID 1671464); conditions: CRL1545 osteosarcoma cells, stronger effect = higher value;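 also: cells exposed to compound for 96 hours before readout; 0% = vehicle DMSO and 100% = high DMSO killing control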
# [12] = measured here: combination with cisplatin, at 0.5 µM
# [13] = measured here: combination with cisplatin, at 5 µM
smiles,measurement,setting,value
O=c1cc(N2CCOCC2)oc2c1ccc1ccccc12,inhibition,[1]; at 0.5 µM,-3.28% (inactive)
same,inhibition,"[1]; measured here: combination with BGB IC40, at 0.05 µM",-8.81%
same,inhibition,[1]; [12],-5.09%
same,inhibition,[1]; [13],16.4%
same,inhibition,[2]; at 0.5 µM,-13.1% (inactive)
same,inhibition,"[2]; measured here: combination with BGB at IC20, at 0.5 µM",-40.8%
same,inhibition,"[2]; measured here: combination with cisplatin at IC20, at 0.5 µM",19.4%
same,inhibition,[3]; at 0.5 µM,3.57% (inactive)
same,inhibition,"[3]; measured here: combo with BGB at IC20, at 0.5 µM",4.4%
same,inhibition,"[3]; measured here: combo with cisplatin at IC20, at 0.5 µM",-1.01%
same,inhibition,[4]; at 0.5 µM,-1.52% (inactive)
same,inhibition,"[4]; measured here: inhibition with BGB combination, at 0.05 µM",2.55%
same,inhibition,"[4]; measured here: inhibition with cisplatin combination, at 0.05 µM",-7.12%
same,inhibition,[5]; at 0.5 µM,0.24% (inactive)
same,inhibition,[5]; [12],7.58%
same,inhibition,[5]; [13],0.815%
same,inhibition,[6]; at 0.5 µM,2.45% (inactive)
same,inhibition,"[6]; measured here: BGB combination, at 0.5 µM",5.3%
same,inhibition,"[6]; measured here: BGB combination, at 5 µM",-21.1%
same,inhibition,"[6]; measured here: cisplatin combination, at 0.5 µM",-2.44%
same,inhibition,"[6]; measured here: cisplatin combination, at 5 µM",-6.05%
same,inhibition,"[7]; BGB combination, concentration series, at 5 µM",-2.5%
same,inhibition,[7]; at 0.5 µM,-1.77% (inactive)
same,inhibition,"[7]; cisplatin combination, concentration series, at 5 µM",4.97%
same,inhibition,[8],1.74% (inactive)
same,inhibition,[8]; measured here: combo with BGB IC20,-0.854%
same,inhibition,[8]; measured here: combo with cisplatin IC20,0.235%
same,inhibition,[9]; at 0.5 µM,-4.41% (inactive)
same,inhibition,"[9]; cisplatin combination, at 0.5 µM",-0.482%
same,inhibition,"[9]; cisplatin combination, at 5 µM",-111%
same,inhibition,"[9]; measured here: BGB IC40 combination 0.05 uM, at 0.05 µM",-19.7%
same,inhibition,"[9]; single agent, at 5 µM",2.3%
same,inhibition,[10]; at 0.5 µM,-17.7% (inactive)
same,inhibition,"[10]; cisplatin combo, at 5 µM",21.8%
same,inhibition,"[10]; measured here: BGB IC40 combination, at 0.05 µM",-2.3%
same,inhibition,[10]; [12],-18.7%
same,inhibition,"[10]; single agent, at 5 µM",1.08%
same,inhibition,[11]; at 0.5 µM,11.6% (inactive)
same,inhibition,"[11]; measured here: with BGB IC20 combination, at 0.5 µM",-23.5%
same,inhibition,"[11]; measured here: with cisplatin IC20 combination, at 0.5 µM",28%
same,inhibition,"[11]; single agent, at 0.05 µM",-4.12%
same,inhibition,"[11]; single agent, at 5 µM",-7.26%
